The record followed here is PubChem BioAssay (Tox21).

“And” between values parts separate entries of the source, which are not always exact repeats. Equal entries are not always repeated. Results filed as inconclusive are left out. The source made the active and inactive calls. Unless noted, the call rests on the fitted dose curve; in most records, active means well fitted curve in the direction sought with a large enough effect in the repeat runs; inconclusive means weak or mixed curves; inactive means no such curve, though single readings can be large; an effect the other way counts as inactive or inconclusive.

Assay [1] is described as follows: qHTS assay to identify small molecule agonists of the peroxisome proliferator-activated receptor delta (PPARd) signaling pathway - cell viability counter screen (AID 743211). Further: nearly all actives have a fitted effect of over 55% in size. Further: potency means the concentration at half of the fitted maximal effect. Put shortly:
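Tox21 library compounds, delivered in DMSO, were incubated 17 h with PPARd-bla HEK293H cells; cytotoxicity was taken from CellTiter-Glo luminescence read 30 min after reagent addition.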
(Quantitative high-throughput screening tests each substance at several concentrations.)

The nature of assay [2]: qHTS assay to identify small molecule antagonists of the peroxisome proliferator-activated receptor delta (PPARd) signaling pathway - cell viability counter screen (AID 743213). Further: nearly all actives have a fitted effect of over 50% in size. Put shortly:
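Agonist-stimulated (L165041, 300 nM final) HEK293H PPARd UAS-bla cells are exposed to compounds for 17 h at 37 C, and ATP-based luminescence (CellTiter-Glo) from the same wells reports cytotoxicity.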

Assay [3] in a line: qHTS assay to identify small molecule agonists of the farnesoid-X-receptor (FXR) signaling pathway - cell viability counter screen (AID 743218). Further: nearly all actives have a fitted effect of over 45% in size. Further: potency means the concentration at half of the fitted maximal effect. In a few lines:
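Luminescence from CellTiter-Glo, read after 30 min at RT, reports viability of GeneBLAzer FXR-UAS-bla HEK 293T cells treated 16 h with compounds in the wells used for the beta-lactamase reporter.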

Assay [4] is described as follows: qHTS assay to identify small molecule antagonists of the farnesoid-X-receptor (FXR) signaling pathway - cell viability counter screen (AID 743221; active means well fitted cell-killing curve with a large enough effect in the repeat runs, not every such curve was filed as active; further: nearly all actives have a fitted effect of over 50% in size; further: potency means the concentration at half of the fitted maximal effect). Put shortly: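 Cytotoxicity is taken from ATP luminescence (CellTiter-Glo, 30 min, room temperature) in FXR-bla HEK 293T cells previously incubated 16 h at 37 C with compound and chenodeoxycholic acid at 50 uM final.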

The target in assay [5] is Vitamin D3 receptor (Homo sapiens) (UniProt P11473). Briefly: qHTS assay to identify small molecule agonists of the vitamin D receptor (VDR) signaling pathway (AID 743222; calls by dose curve). Put shortly:
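Beta-lactamase reporter readout (LiveBLAzer B/G FRET, 2 h RT) in VDR-bla cells after 16 h compound treatment at 37C, 5% CO2; cells pre-incubated 4 h before pin transfer of DMSO solutions.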

Assay [6] shares this target. Briefly: qHTS assay to identify small molecule antagonists of the vitamin D receptor (VDR) signaling pathway (AID 743223; active means well fitted inhibition curve with a large enough effect in the signal ratio in the repeat runs, not every such curve was filed as active; the % refers to the signal ratio). Put shortly:
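Quantitative HTS in VDR-bla reporter cells stimulated with 1alpha,25-dihydroxyvitamin D3, 3 nM final. Compound exposure 16 h, 37C, 5% CO2. Read-out: beta-lactamase FRET substrate fluorescence, 2 h RT.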

A short description of assay [7]: qHTS assay to identify small molecule agonists of the vitamin D receptor (VDR) signaling pathway - cell viability counter screen (AID 743224). Further: nearly all actives have a fitted effect of over 50% in size. Further: potency means the concentration at half of the fitted maximal effect. In a few lines:
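Cytotoxicity counter screen: VDR-bla cells, 16 h compound exposure at 37C, 5% CO2; CellTiter-Glo luminescence, 30 min RT, same wells as bla read.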

Assay [8] in a line: qHTS assay to identify small molecule antagonists of the vitamin D receptor (VDR) signaling pathway - cell viability counter screen (AID 743225). Further: nearly all actives have a fitted effect of over 50% in size. Further: potency means the concentration at half of the fitted maximal effect. In a few lines: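 Same-well multiplex: following 16 h treatment of HEK 293T cells carrying a UAS-driven beta-lactamase reporter with compound and agonist (3 nM final), and a 2 h FRET substrate step, CellTiter-Glo was added and luminescence read after 30 min.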

Assay [9] in a line: qHTS assay to identify small molecule agonists of the NFkB signaling pathway - cell viability counter screen (AID 1159515; calls by dose curve; further: nearly all actives have a fitted effect of over 55% in size; further: potency means the concentration at half of the fitted maximal effect). Put shortly:
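ME-180 NFkB-bla cells, 2,000/well; overnight attach; compound 5 hr, 37 C/5% CO2; LiveBLAzer substrate 1.5 hr RT; then CellTiter-Glo in same wells, 30 min RT, luminescence read.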

Assay [10] in a line: qHTS assay to identify small molecule agonists of the endoplasmic reticulum stress response signaling pathway - cell viability counter screen (AID 1159517; calls by dose curve; further: nearly all actives have a fitted effect of over 50% in size; further: potency means the concentration at half of the fitted maximal effect). In a few lines:
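ESRE-bla HeLa cells (1,500/well) were plated overnight at 37 C and exposed to compounds for 5 hr. After the 2 hr beta-lactamase substrate read, CellTiter-Glo went into the same wells, and luminescence was read after 30 min at room temperature.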

A short description of assay [11]: qHTS assay to identify small molecule antagonists of the retinoid-related orphan receptor gamma (ROR-gamma) signaling pathway - cell viability counter screen (AID 1159520). Further: nearly all actives have a fitted effect of over 50% in size. Further: potency means the concentration at half of the fitted maximal effect. Put shortly: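 Cytotoxicity was read from cellular ATP (CellTiter-Glo luminescence) after 16 hr at 37 C with 1 uM doxycycline induction. The inducer was added 2 hr after compound transfer to Tet-on ROR gamma CHO cells.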

The target of assay [12] is Nuclear receptor ROR-gamma (Homo sapiens) (UniProt P51449). Briefly: qHTS assay to identify small molecule antagonists of the retinoid-related orphan receptor gamma (ROR-gamma) signaling pathway (AID 1159521; further: nearly all actives have a fitted effect of over 50% in size; further: potency means the concentration at half of the fitted maximal effect). In a few lines:
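Inducible-expression reporter assay: doxycycline (1 uM final) switched on RORγ in CHO cells bearing a ROR response element-luciferase construct, with test compounds present from 2 h beforehand. Decreased luminescence after 16 h defined antagonist activity.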

Assay [13] is described as follows: qHTS assay to identify small molecule agonists of the AP-1 signaling pathway - cell viability counter screen (AID 1159525; calls by dose curve; further: nearly all actives have a fitted effect of over 55% in size; further: potency means the concentration at half of the fitted maximal effect). In a few lines:
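Intracellular ATP by Cell Titer Glo luminescence (30 min, RT) in the same ME-180 AP-1-bla wells after the 5 h compound exposure at 37 °C. Normalised to tetra n-octyl ammonium bromide and DMSO controls.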

The target of assay [14] is Retinoic acid receptor RXR-alpha (Homo sapiens) (UniProt P19793). Briefly: qHTS assay to identify small molecule agonists of the RXR signaling pathway (AID 1159527; calls by dose curve; further: nearly all actives have a fitted effect of over 35% in size). Put shortly: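 Compounds in DMSO were added to RXR-alpha-UAS-bla HEK 293T cells kept in 2% charcoal-stripped serum, and incubated 16 hr at 37 C with 5% CO2. Reporter signal came from a 2 hr B/G FRET substrate step.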

Assay [15] can be described thus: qHTS assay to identify small molecule agonists of the AP-1 signaling pathway (AID 1159526; calls by dose curve).
In assay [16] the target is Bile acid receptor (Homo sapiens) (UniProt Q96RI1). Briefly: qHTS assay to identify small molecule agonists of the farnesoid-X-receptor (FXR) signaling pathway (AID 743220; active means well fitted activation curve with a large enough effect in the signal ratio in the repeat runs, not every such curve was filed as active; the % refers to the signal ratio). In a few lines:
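FXR-UAS-bla HEK 293T cells carrying a UAS-driven beta-lactamase reporter were plated for 5 h at 37C/5% CO2, then exposed to DMSO-dissolved Tox21 10K compounds for 16 h at 37C. A LiveBLAzer B/G FRET substrate was loaded for 2 h at room temperature before fluorescence reading.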

The target of assay [17] is Peroxisome proliferator-activated receptor delta (Homo sapiens) (UniProt Q03181). Briefly: qHTS assay to identify small molecule agonists of the peroxisome proliferator-activated receptor delta (PPARd) signaling pathway (AID 743212; calls by dose curve). Put shortly: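 Beta-lactamase reporter readout: a ratiometric FRET signal from the LiveBLAzer substrate after 2 h at room temperature. Compound exposure at 37 °C in PPARδ-bla HEK293H cells driven by an upstream activator sequence.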

For assay [18] the target is unchanged. Briefly: qHTS assay to identify small molecule antagonists of the peroxisome proliferator-activated receptor delta (PPARd) signaling pathway (AID 743215; active means well fitted inhibition curve with a large enough effect in the signal ratio in the repeat runs, not every such curve was filed as active; the % refers to the signal ratio; further: series mostly up to about 62 µM). In a few lines: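 HEK293H GeneBLAzer PPARd UAS-bla reporter cells; cpd + L165041 300 nM final, 17 h 37 C; LiveBLAzer B/G FRET substrate 2 h RT; fluorescence intensity read-out. Antagonist mode.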
The target of assay [19] is Bile acid receptor (Homo sapiens) (UniProt Q96RI1). Put plainly: qHTS assay to identify small molecule antagonists of the farnesoid-X-receptor (FXR) signaling pathway (AID 743217; active means well fitted inhibition curve with a large enough effect in the signal ratio in the repeat runs, not every such curve was filed as active; the % refers to the signal ratio). Put shortly:
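Read-out: beta-lactamase FRET fluorescence (LiveBLAzer B/G substrate, 2 h, room temperature) in GeneBLAzer FXR-UAS-bla HEK 293T cells. Compounds were co-dosed with 50 uM chenodeoxycholic acid (final) and incubated 16 h at 37 °C.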

Sequence of Vitamin D3 receptor (Homo sapiens) (P11473 whole entry, looked up): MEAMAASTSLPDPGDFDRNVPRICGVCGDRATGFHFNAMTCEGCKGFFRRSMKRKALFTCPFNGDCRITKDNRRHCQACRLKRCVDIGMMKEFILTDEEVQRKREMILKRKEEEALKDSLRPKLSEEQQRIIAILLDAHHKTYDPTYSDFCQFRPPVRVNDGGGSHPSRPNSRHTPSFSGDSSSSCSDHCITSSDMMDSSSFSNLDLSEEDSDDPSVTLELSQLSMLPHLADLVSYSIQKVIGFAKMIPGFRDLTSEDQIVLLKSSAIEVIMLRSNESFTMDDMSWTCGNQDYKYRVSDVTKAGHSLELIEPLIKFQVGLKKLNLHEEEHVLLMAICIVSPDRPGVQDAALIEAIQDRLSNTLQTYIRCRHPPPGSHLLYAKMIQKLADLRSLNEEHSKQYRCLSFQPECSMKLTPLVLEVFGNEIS
Sequence of Peroxisome proliferator-activated receptor delta (Homo sapiens) (Q03181 whole entry, looked up): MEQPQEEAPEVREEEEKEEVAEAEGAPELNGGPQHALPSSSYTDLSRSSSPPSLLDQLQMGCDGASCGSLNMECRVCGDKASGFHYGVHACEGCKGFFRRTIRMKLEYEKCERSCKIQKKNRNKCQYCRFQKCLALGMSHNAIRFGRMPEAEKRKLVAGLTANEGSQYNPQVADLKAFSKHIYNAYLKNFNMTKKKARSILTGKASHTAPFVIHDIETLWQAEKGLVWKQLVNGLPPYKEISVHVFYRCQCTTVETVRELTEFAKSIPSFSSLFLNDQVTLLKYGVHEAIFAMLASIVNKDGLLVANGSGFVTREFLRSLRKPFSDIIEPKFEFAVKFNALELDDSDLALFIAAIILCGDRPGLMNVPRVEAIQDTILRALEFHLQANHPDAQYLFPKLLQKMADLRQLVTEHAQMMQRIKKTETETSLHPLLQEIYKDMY
Sequence of Retinoic acid receptor RXR-alpha (Homo sapiens) (P19793 whole entry, looked up): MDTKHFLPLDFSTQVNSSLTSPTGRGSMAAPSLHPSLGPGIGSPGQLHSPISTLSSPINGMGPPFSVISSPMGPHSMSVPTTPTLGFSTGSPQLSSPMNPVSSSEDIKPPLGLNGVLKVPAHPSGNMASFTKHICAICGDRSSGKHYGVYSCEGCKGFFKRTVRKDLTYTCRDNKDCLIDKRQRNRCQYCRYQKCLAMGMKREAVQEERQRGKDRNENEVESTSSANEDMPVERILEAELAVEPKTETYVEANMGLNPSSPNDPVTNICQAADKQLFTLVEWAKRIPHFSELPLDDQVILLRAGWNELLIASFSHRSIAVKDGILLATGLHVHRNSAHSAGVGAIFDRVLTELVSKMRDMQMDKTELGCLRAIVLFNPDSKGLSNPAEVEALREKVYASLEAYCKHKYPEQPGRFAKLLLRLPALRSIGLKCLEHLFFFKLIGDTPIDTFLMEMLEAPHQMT
Sequence of Bile acid receptor (Homo sapiens) (Q96RI1 whole entry, looked up): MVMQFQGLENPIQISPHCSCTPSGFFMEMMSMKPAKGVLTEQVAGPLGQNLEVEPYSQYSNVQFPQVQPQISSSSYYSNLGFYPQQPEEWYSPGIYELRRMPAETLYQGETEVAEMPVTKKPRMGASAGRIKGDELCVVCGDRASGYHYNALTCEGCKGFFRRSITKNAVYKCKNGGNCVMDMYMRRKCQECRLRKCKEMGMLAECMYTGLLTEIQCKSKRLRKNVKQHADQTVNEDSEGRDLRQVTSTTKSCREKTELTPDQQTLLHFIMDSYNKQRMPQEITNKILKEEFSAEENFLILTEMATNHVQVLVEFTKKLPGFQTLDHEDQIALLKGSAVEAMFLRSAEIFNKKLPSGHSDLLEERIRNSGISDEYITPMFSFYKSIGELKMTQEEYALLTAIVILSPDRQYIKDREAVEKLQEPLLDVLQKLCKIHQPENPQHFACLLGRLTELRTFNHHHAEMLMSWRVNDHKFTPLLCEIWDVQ

With `CN1C(=O)[C@@H](NC(=O)c2cc3ccccc3[nH]2)N=C(c2ccccc2)c2ccccc21`, the Potency entry in assay [1], in assay [2], in assay [3], in assay [4], in assay [5] and in assay [6] was “inactive” each time. Also, the Potency entry in assay [7], in [8], in assay [9], in assay [10], in [11] and in assay [12] was “inactive” each time. The Potency result in [13] and in assay [14] was “inactive” throughout.

With `CC(C)N(C(=O)CCl)c1ccccc1`, the Potency entry in [4], in [7], in assay [8], in assay [9], in [10] and in [13] was “inactive” in each case. In addition, the Potency entry in [15] was “inactive”. The Potency in [11] was 27.3 µM (active) and 30.6 µM (active).

On to `CN1CCc2cc3c(cc2C1O)OCO3` (stereo unspecified), for which the Potency entry in assay [1], in assay [4], in assay [7], in assay [9], in [10] and in assay [11] was “inactive” each time. Besides, the Potency result in [12], in assay [13] and in [15] was “inactive” in each case.

As for `CC(C)[C@@H](Nc1ccc(C(F)(F)F)cc1Cl)C(=O)OC(C#N)c1cccc(Oc2ccccc2)c1` (stereo partly specified), the Potency result in assay [1], in assay [3], in assay [16], in assay [5], in [7] and in assay [8] was “inactive” each time. Besides, the Potency result in assay [9], in assay [10], in assay [11], in assay [12] and in assay [13] was “inactive” each time.

Turning to `CCOP(=S)(OCC)Oc1cc(C)nc(N(CC)CC)n1`, the Potency result in assay [17], in assay [18], in assay [19], in assay [16], in assay [6] and in assay [7] was “inactive” in each case. Besides, the Potency entry in assay [9], in [10], in assay [11], in [12], in assay [13] and in [14] was “inactive” throughout.

In the case of `N#Cc1c2ccccc2cc2ccccc12`, the Potency entry in assay [7], in [9], in assay [10], in assay [11], in [12] and in assay [13] was “inactive” each time.

As for `c1ccc(N=NNc2ccccc2)cc1`, the Potency in assay [1] was 56.8 µM (active). Besides, the Potency entry in assay [17], in [18], in assay [3], in [4], in assay [9] and in assay [10] was “inactive” each time. The Potency entry in assay [11], in [12], in assay [13] and in assay [14] was “inactive” each time.

For the compound `CC(C)C(Nc1ccc(C(F)(F)F)cc1Cl)C(=O)OC(C#N)c1cccc(Oc2ccccc2)c1` (stereo unspecified), the Potency result in assay [1], in assay [2], in [18], in [3], in [5] and in assay [7] was “inactive” throughout. Further, the Potency entry in [8], in assay [9], in assay [10], in assay [11], in assay [12] and in assay [13] was “inactive” throughout. Also, the Potency result in assay [14] was “inactive”.

Regarding `[O]=[Cr](=[O])([OH])[O][Cr](=[O])(=[O])[OH]`, the Potency in assay [1] was 22.1 µM (active) and 27.5 µM (active); in assay [3] it was 27.5 µM (active); in assay [4], 19.7 µM (active) and 24.5 µM (active); in assay [7], 17.5 µM (active) and 21.8 µM (active); in [8], 19.7 µM (active) and 21.8 µM (active); in assay [9], 30.8 µM (active). Besides, the Potency was 22.1 µM (active) and 34.6 µM (active) in [10]; 5.5 µM (active) and 2.43 µM (active) in [11]; 4.9 µM (active) and 4.32 µM (active) in [12]; 24.8 µM (active) in assay [13]. Further, the Potency result in [5] and in assay [15] was “inactive” throughout.
